In PubChem BioAssay (Tox21):
Values joined by “and” are separate entries in the source; they are usually repeats but may differ in a detail not shown here. Equal values may be shown once. Results filed as inconclusive are left out. Where a call stands in place of a potency, no number is given. A number with no mark means an inactive call. Active and inactive are the calls of the source. Calls follow the shape of the dose curve; as a rule, active = well fitted cell-killing curve with a large enough effect in the repeat runs; inconclusive = weak or mixed curves, or effect the other way; inactive = flat fitted curve, though single readings scatter.

Assay: qHTS assay to identify small molecule that activate the aryl hydrocarbon receptor (AhR) signaling pathway - cell viability counter screen (AID 743086); also: nearly all actives have a fitted effect of over 45% in size;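 as to viability change, negative = cytotoxic: HepG2 liver cells carrying the AhR DRE luciferase reporter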
Details: HepG2-AhR-luc viability, CellTiter-Fluor, 24 h; series mostly up to 70.3 µM
Text: U.S. Tox21 Program National Center for Advancing Translational Sciences [NCATS] NIH Chemical Genomics Center [NCGC] U.S. Environmental Protection Agency [EPA] National Institutes of Environmental Health Sciences [NIEHS] National Toxicology Program [NTP] U.S. Food and Drug Administration [FDA] Tox21 Assay overview: The Aryl hydrocarbon Receptor (AhR), a member of the family of basic helix-loop-helix transcription factors, is crucial to adaptive responses to environmental changes. AhR mediates cellular responses to environmental pollutants such as aromatic hydrocarbons through induction of phase I and II enzymes but also interacts with other nuclear receptor signaling pathways A cell based HepG2-AhR-luc assay (HG2L7.5c1 cell line, developed by Dr. Michael S. Denison, University of California at Davis) was used to assess the activation of AhR. HepG2 (human hepatocellular carcinoma) cells were stably transfected with an Ah receptor-responsive firefly luciferase reporter gene plasmid containing 20 dioxin responsive elements and luciferase reporter gene. Increased luciferase activity can be used to identify the compounds that induce AhR activation. The cytotoxicity of the compounds screened against the HepG2-AhR-luc cell line was tested in parallel by measuring the cell viability using CellTiter-Fluor assay in the same wells.
Tox21 Assay Protocol Summary: 4000 cells in 5 uL/well were dispensed into white wall/solid bottom 1536-well plates using a Multidrop Combi (Thermo Fisher Scientific Inc., Waltham, MA) dispenser. After the assay plates were incubated at 37C for 5 h, 23 nL of compound or DMSO vehicle was transferred to the assay plates by a pintool station (Kalypsys, San Diego, CA). The plates were incubated at 37C for 24 hr. For cell viability measurement, 1 ul/well of CellTiter-Fluor reagent (Promega, Madison, WI) was added into the assay plates using a Flying Reagent Dispenser (FRD) (Aurora Discovery, CA),and then the assay plates were incubated at 37C for 30 min. The fluorescence intensity in the plates was measured using a ViewLux plate reader (PerkinElmer, Shelton, CT), followed by the addition of 4 uL of ONE-Glo Luciferase Assay reagent (Promega) using an FRD (Aurora Discovery). After the assay plates were incubated at room temperature for 30 min, luminescence intensity was measured using a ViewLux plate reader (Perkin Elmer).
Potency is read from the fitted curve at half-maximal effect.

Row | Compound | Potency | viability change, negative = cytotoxic
1 | C=C1C(=C/C=C2\CCC[C@]3(C)[C@@H]([C@H](C)/C=C/[C@@H](O)C4CC4)CC[C@@H]23)C[C@@H](O)C[C@@H]1O | inactive | –
2 | OC(CN1CCC(Cc2ccc(F)cc2)CC1)c1ccc(Cl)cc1 (stereo not given) | inactive | –
3 | COc1cc(C(=O)OCCCN2CCCN(CCCOC(=O)c3cc(OC)c(OC)c(OC)c3)CC2)cc(OC)c1OC | inactive | –
4 | CCCCCCCCCOS(=O)(=O)O | inactive | –
5 | OCCN1CCN(CCCN2c3ccccc3C=Cc3ccccc32)CC1 | 10.6 µM (active) and 26.6 µM (active) | –
6 | OC[C@H]1O[C@@H](OCCc2ccc(O)cc2)[C@H](O)[C@@H](O)[C@@H]1O | inactive | –
7 | C=C(C)C(=O)OCC | inactive | –
8 | COc1ccc(C)cc1[N+](=O)[O-] | inactive | –
9 | CC(C)CC(=O)C1C(=O)c2ccccc2C1=O | inactive | –
10 | O=C(O)C1(C(=O)Nc2ccc(Cl)cc2Cl)CC1 | inactive | –
11 | Cc1ccccc1S(=O)(=O)O | inactive | –
12 | CC(C)C[C@H]1C(=O)N2CCC[C@H]2[C@]2(O)O[C@](NC(=O)[C@@H]3C=C4c5cccc6[nH]c(Br)c(c56)C[C@H]4N(C)C3)(C(C)C)C(=O)N12 | 26.6 µM (active) | –
13 | CC(=O)OC[C@H]1O[C@@H](n2ncc(=O)[nH]c2=O)[C@H](OC(C)=O)[C@@H]1OC(C)=O | inactive | –
14 | C=CC(=O)OCCOc1ccccc1 | inactive | –
15 | CN(C)CCCN1c2ccccc2Sc2ccccc21 | inactive | –
16 | S=C([S-])NCCNC(=S)[S-].[Mn+2] | inactive | –
17 | C=CCOc1ccccc1OCC(O)CNC(C)C (stereo not given) | inactive | –
18 | CC[N+](C)(CC)CCOC(=O)C(O)(c1ccccc1)C1CCCCC1 (stereo not given) | inactive | –
19 | CCCn1cnc2c1c(=O)n(CCCCC(C)=O)c(=O)n2C | inactive | –
20 | N=c1ccn2c(n1)O[C@H]1[C@H](O)[C@@H](CO)O[C@H]12 | inactive | –

Row | Compound | Potency | viability change, negative = cytotoxic
21 | C=CC1CC2C=CC1C2 (stereo not given) | inactive | –
22 | Clc1ccc(Cn2c(CN3CCCC3)nc3ccccc32)cc1 | inactive | –
23 | Cc1c(N)cccc1[N+](=O)[O-] | inactive | –
24 | NC(=O)C(c1ccccc1)(c1ccccc1)[C@@H]1CCN(CCc2ccc3c(c2)CCO3)C1 | inactive | –
25 | CCOCC(O)COc1ccc(NC(=O)CC[S+](C)C)cc1 (stereo not given) | inactive | –
26 | COc1cc(Cl)c(OC)cc1N | inactive | –
27 | C=C(C)C(=O)OCCO | inactive | –
28 | O=CC1CC=CCC1 (stereo not given) | inactive | –
29 | CCCCc1nc2cccnc2n1Cc1ccc(-c2ccccc2-c2nnn[nH]2)cc1 | inactive | –
30 | Nc1ccc(S(=O)(=O)Nc2ccccc2)cc1 | inactive | –
31 | CCCCCCCCCCCCCCOS(=O)(=O)O | inactive | –
32 | CCCCC1=NC2(CCCC2)C(=O)N1Cc1ccc(-c2ccccc2-c2nn[nH]n2)cc1 | inactive | –
33 | CCCCC | inactive | –
34 | O=C(O)CNCC(=O)O | – | -0.209% [at 8.47 µM]
35 | CC(CC=O)c1ccccc1 (stereo not given) | inactive | –
36 | CCOC(=O)COC(=O)c1cc(Oc2ccc(C(F)(F)F)cc2Cl)ccc1[N+](=O)[O-] | inactive | –
37 | O=[N+]([O-])c1cccc(S(=O)(=O)O)c1 | inactive | –
38 | CCOC(=O)C1=C[C@]2(CC)CCCN3CCc4c(n1c1ccccc41)[C@@H]32 | inactive | –
39 | COc1ccc(C(=O)N2CCN(CC(=O)N3CCOCC3)CC2)cc1 | inactive | –
40 | O=S(c1cc(Cl)cc(Cl)c1O)c1cc(Cl)cc(Cl)c1O | inactive | –
